Test results taken from publication PMC4336329 (PLoS ONE, 2015).
The whole screen tested about 310,000 compounds, of which about 14,000 (4.5%) showed an effect of 50% or more. Effects have a minus sign here. Shown is part of a subset that was picked to be rich in strong results.

The compounds below were run against human ether-à-go-go-related gene (hERG) potassium channel (human, UniProt Q12809) (assay: primary screen, population patch clamp on CHO cells stably expressing hERG; higher = less effect of the substance).
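Also: peak tail current of the secondary pulse compared with the same well before compound.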

Sequence of human ether-à-go-go-related gene (hERG) potassium channel (Q12809 whole entry, looked up): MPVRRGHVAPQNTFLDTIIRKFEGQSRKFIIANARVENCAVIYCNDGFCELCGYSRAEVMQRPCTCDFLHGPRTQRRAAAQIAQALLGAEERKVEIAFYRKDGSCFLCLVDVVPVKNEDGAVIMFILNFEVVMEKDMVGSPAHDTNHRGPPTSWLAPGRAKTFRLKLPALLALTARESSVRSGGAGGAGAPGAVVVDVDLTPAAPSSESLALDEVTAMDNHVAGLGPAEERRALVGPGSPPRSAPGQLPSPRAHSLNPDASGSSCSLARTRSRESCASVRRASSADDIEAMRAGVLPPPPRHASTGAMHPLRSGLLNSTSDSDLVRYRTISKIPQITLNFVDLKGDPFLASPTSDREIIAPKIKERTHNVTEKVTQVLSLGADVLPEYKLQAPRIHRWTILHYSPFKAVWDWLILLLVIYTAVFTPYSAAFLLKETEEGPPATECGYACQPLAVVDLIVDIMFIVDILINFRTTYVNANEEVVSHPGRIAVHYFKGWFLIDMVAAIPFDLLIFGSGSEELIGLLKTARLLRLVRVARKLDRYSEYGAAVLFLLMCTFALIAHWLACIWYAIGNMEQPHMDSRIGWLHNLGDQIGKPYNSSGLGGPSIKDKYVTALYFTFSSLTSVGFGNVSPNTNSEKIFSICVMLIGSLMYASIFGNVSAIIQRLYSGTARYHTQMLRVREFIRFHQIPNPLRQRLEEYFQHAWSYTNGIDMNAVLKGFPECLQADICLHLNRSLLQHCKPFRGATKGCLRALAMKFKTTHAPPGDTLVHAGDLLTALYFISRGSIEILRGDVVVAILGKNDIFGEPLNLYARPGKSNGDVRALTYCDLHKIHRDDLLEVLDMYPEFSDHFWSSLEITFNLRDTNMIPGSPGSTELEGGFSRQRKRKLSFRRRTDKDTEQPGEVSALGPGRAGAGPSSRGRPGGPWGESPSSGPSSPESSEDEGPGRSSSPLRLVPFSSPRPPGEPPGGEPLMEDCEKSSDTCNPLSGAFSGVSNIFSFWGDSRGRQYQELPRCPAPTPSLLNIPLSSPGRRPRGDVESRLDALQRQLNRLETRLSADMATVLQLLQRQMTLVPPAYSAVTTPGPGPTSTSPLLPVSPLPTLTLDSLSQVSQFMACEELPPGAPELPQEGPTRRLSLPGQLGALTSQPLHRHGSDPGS

| Structure (SMILES) | hERG current change (%, negative = inhibition) at 10uM [%] |
| --- | --- |
| CC(C)(C)CN1CCN(CCCc2ccccc2)C(CCO)C1 (stereo not shown) | -53.7 |
| CCn1ccnc1CN(C)Cc1nc(Cc2cccc(C(F)(F)F)c2)no1 | -60.8 |
| Cc1ccccc1C(OCC(O)CN1CCCCC1CCO)c1ccccc1 (stereo not shown) | -61.6 |
| COc1ccc(CCNC(=O)c2c(N)n(CCN3CCOCC3)c3nc4ccccc4nc23)cc1 | -0.58 |
| O=C(N/N=C/c1ccncc1)c1cc(-c2ccc(Br)s2)[nH]n1 | -12.4 |
| Nc1ccc(Br)c[n+]1Cc1cccc2cccnc12.[Br-] | -51.6 |
| Cc1ccc(S(=O)(=O)N2CCN(CC(O)COc3ccccc3)CC2)cc1 (stereo not shown) | -16.2 |
| C#CCOCCOCCOCCNc1nc(N2CCN(C(=O)[C@H](CCCCN)n3cc(C(N)[C@H](C)CC)nn3)CC2)nc(N2CCN(C(=O)[C@H](CCC(=O)O)n3cc(C(N)[C@H](C)CC)nn3)CC2)n1.Cl (stereo partly shown) | 13.5 |
| CCOCCCNC(=O)c1cc(Sc2ccc(F)cc2)nc2ccccc12 | -12.4 |
| CCN(CC)S(=O)(=O)c1cccc(N=Nc2sc(N)nc2C)c1 | -12.8 |
| C/C(N)=C(/C#N)C(=O)COC(=O)C1CCC(C(C)(C)C)CC1 (stereo not shown) | -7.3 |
| COC(=O)CSc1nc(C)cc(N2CCOCC2)n1 | 7.89 |
| CCOc1ccc(S(=O)(=O)Nc2cccc(C(=O)NCCCn3ccnc3)c2)cc1 | 10.5 |
| COc1cc(OC)cc(C(=O)Oc2c(CN3CCOCC3)cc(Cl)c3cccnc23)c1 | -15.5 |
| CCN(CC)C(=O)CSC1=C(C#N)C(c2ccco2)C(C(=O)OCCOC)=C(C)N1 (stereo not shown) | 10.5 |
| CC(NC(=O)Cn1nc(-c2ccccc2)ccc1=O)c1ccccc1 (stereo not shown) | -13.4 |
| CC(C)c1cccc(OCCN2CCCC2)c1 | 5.18 |
| Cc1cccnc1NC(=O)Nc1ccccc1 | 1.64 |
| CC(=O)Nc1ccc(S(=O)(=O)N(CCCN2CCOCC2)Cc2cccs2)cc1.O=C(O)C(=O)O | -20.9 |
| COc1ccc(CCN(C)CC(=O)Nc2ccc(F)c(Cl)c2)cc1OC | -35.3 |
| CCCn1c2ccccc2c2cnn(CC(=O)NC3CCCCC3C)c(=O)c21 (stereo not shown) | 11.7 |
| CCOc1ccc(C(=O)CN2CCN(S(=O)(=O)c3ccc(OC)cc3)CC2)cc1 | -61.7 |

| Structure (SMILES) | hERG current change (%, negative = inhibition) at 10uM [%] |
| --- | --- |
| OCCN1CCN(CCCN2c3ccccc3Sc3ccc(Cl)cc32)CC1 | -49.3 |
| Cc1ccnc(NC2CCCCC2)c1 | 20.4 |
| CCOc1ccccc1NC(=O)CN1CCC(C(=O)c2ccc(F)cc2)CC1 | -20.9 |
| C=CCc1ccc(OCC(O)CN2CCCCC2C)c(OC)c1.Cl (stereo not shown) | -55.1 |
| O=C(NCc1ccco1)/C(=C\c1ccccc1)NC(=O)c1ccccc1 | 6.85 |
| O=C(CN1c2ccccc2Sc2ccccc21)NNC(=O)Nc1cccc(Cl)c1 | 2.84 |
| O=C(CSc1ccccc1Cl)NC1CCCc2ccccc21 (stereo not shown) | -1.17 |
| CCOC(=O)C1CCN(C(=O)CN(c2cc(Cl)ccc2OC)S(=O)(=O)c2ccccc2)CC1 | -67 |
| COc1ccc(-c2c(C(C)=O)c(C)nc3sc4c(=N)n(N)cnc4c23)cc1 | 3.48 |
| O=C(N/N=C/c1ccco1)c1cc(-c2cccc3ccccc23)n[nH]1 | 7.01 |
| COC(=O)C1=C(c2ccc(Cl)c(C(F)(F)F)c2)C[C@@H]2CC[C@H]1N2C(=O)NCC1CC1 | -16.3 |
| CC1CCCN(C(=O)Nc2cccc(NC(=O)N3CCCC(C)C3C)c2)C1C (stereo not shown) | 0.168 |
| Nc1cc(=O)[nH]c(SCC(=O)NC2CCCc3ccccc32)n1 (stereo not shown) | 0.0692 |
| CNCc1ccccc1Sc1ccc(OC)c(OC)c1.O=C(O)/C=C\C(=O)O | -18.3 |
| O=C(CSc1ccc2c(c1)OCCO2)Nc1ccc(Cl)cn1 | 24.3 |
| CN1CCN(CC(=O)Nc2nc(-c3ccccc3)cs2)CC1 | -40.4 |
| COc1ccc(C(=O)c2c3ccccc3[n+]([O-])n2CCC(N)=O)cc1 | 13.1 |
| COc1ccc(OC)c(/C=C(\C)C(=O)c2c(C)cc(C)[nH]c2=O)c1 | 7.34 |
| COC(=O)c1ccc(OCC(O)CN2CCN(C(=O)c3ccco3)CC2)cc1.O=C(O)C(=O)O (stereo not shown) | -25.3 |
| COc1ccc(CCNC(=O)c2ccc(-c3ccc([N+](=O)[O-])cc3Cl)o2)cc1 | 4.64 |
| CN(CCc1ccccn1)C1CCCN(S(=O)(=O)c2ccc(F)c(Cl)c2)C1 (stereo not shown) | -48 |
